According to PubChem BioAssay (Tox21):
Values without a mark were called inactive. Inconclusive results are not listed. A call without a number means that no potency is given here. Active and inactive are the calls of the source. Unless noted, the call rests on the fitted dose curve.

Assays:
[1] = Nuclear factor erythroid 2-related factor 2/antioxidant responsive element (Nrf2/ARE) small molecule agonists: qHTS cell viability counter screen in human keratinocytes (AID 1919968; active means well fitted curve in the direction sought with a large enough effect in the repeat runs; an effect the other way counts as inactive or inconclusive; further: nearly all actives have a fitted effect of over 55% in size)
In short: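 CellTiter-Fluor fluorescence, read 1 h after reagent, gave viability in the same wells as the ARE-luciferase assay. KeratinoSens cells (1,500/well) had 23 h compound exposure at 37 C/5% CO2 following 5 h plating.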

[2] = Nuclear factor erythroid 2-related factor 2/antioxidant responsive element (Nrf2/ARE) small molecule agonists: luciferase reporter gene qHTS assay in human keratinocytes (AID 1919969); further: nearly all actives have a fitted effect of over 35% in size
[3] = biological target: Gonadotropin-releasing hormone receptor (Homo sapiens) (UniProt P30968); test: Human gonadotropin-releasing hormone receptor (GnRHR) small molecule agonists, calcium flux assay in GnRHR-HEK293 cells (AID 1920063); further: nearly all actives have a fitted effect of over 35% in size
In short: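 Agonist mode: compounds at 15 concentrations, in triplicate, went onto calcium dye-loaded GnRHR-HEK293 cells. Intracellular calcium was then followed as 480/540 nm fluorescence at 1 s intervals over 3 min.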

[4] = biological target: KiSS-1 receptor (Homo sapiens) (UniProt Q969F8); test: Human kisspeptin (KISS1R) small molecule agonists, calcium flux assay in KISS1R-HEK293 cells (AID 1920064; active means well fitted curve in the direction sought with a large enough effect in the repeat runs; an effect the other way counts as inactive or inconclusive)
In short: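 Agonist mode: intracellular calcium rise tracked at 1 s intervals over 3 min (480/540 nm) immediately after compound addition to dye-loaded KISS1R-HEK293 stable cells. Each compound tested at 15 concentrations in triplicate.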

[5] = G protein-coupled receptor (GPCR) small molecule agonists, calcium flux assay: HEK293 wild type cell line counter screen (AID 1920065)
In short: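 Calcium flux counter screen: compound added in agonist mode at 15 concentrations in triplicate to dye-loaded parental HEK293 cells. Fluorescence (480/540) read kinetically for 3 min; ATP served as positive control.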

[6] = p53 small molecule agonists, cell-based qHTS assay with human liver microsomes (AID 1963577)
In short: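 Cells carrying a p53-responsive bla reporter were rested 5 h (37 C, 5% CO2) before compound transfer. Human liver microsomes plus NADPH, 0.5 mg/mL final apiece, supplied metabolism during the 16 h 37 C exposure.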

[7] = p53 small molecule agonists, cell-based qHTS assay with rat liver microsomes (AID 1963578)
In short: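 Fluorescence from a beta-lactamase reporter under a p53 response element was measured after cells had been incubated 16 h at 37 C with test compound and rat liver microsomes plus NADPH (0.5 mg/mL final each).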

[8] = p53 small molecule agonists, cell-based qHTS assay with human liver microsomes: qHTS cell viability counter screen (AID 1963579); further: nearly all actives have a fitted effect of over 45% in size
In short: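 Seed p53RE-bla cells at 4,000 per well; incubate 5 h at 37 C; add compound, human liver microsomes and NADPH; incubate 16 h at 37 C; add CellTiter-Glo; after 30 min at room temperature, read luminescence.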

[9] = p53 small molecule agonists, cell-based qHTS assay with rat liver microsomes: qHTS cell viability counter screen (AID 1963580); further: nearly all actives have a fitted effect of over 45% in size
In short: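 Luminescent ATP readout (CellTiter-Glo, 30 min at room temperature) reports viability of p53RE-bla HCT-116 cells after 16 h at 37 C with test compounds under metabolic activation by rat liver microsomes and NADPH at 0.5 mg/mL final each.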

[10] = p53 small molecule agonists, cell-based qHTS assay: qHTS cell viability counter screen (AID 1963581); further: nearly all actives have a fitted effect of over 45% in size
In short: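 Counter screen read by CellTiter-Glo luminescence (ATP content, 30 min at room temperature), run in the same wells as the beta-lactamase reporter read. HCT-116 p53RE-bla cells saw compounds for 16 h at 37 C.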

[11] = p53 small molecule agonists, cell-based qHTS assay (AID 1963582; active means well fitted activation curve with a large enough effect in the signal ratio in the repeat runs, not every such curve was filed as active; the % refers to the signal ratio)
In short: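 Read-out is beta-lactamase FRET fluorescence after 2 h at room temperature with LiveBLAzer B/G substrate. p53 response element-bla cells were treated 16 h at 37 C with compounds in DMSO, added 5 h after seeding.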

[12] = biological target: 5-hydroxytryptamine receptor 2A (Homo sapiens) (UniProt P28223); test: 5-hydroxytryptamine receptor 2A (HTR2A) small molecule antagonists, cell-based qHTS assay (AID 1963586); further: nearly all actives have a fitted effect of over 45% in size
In short: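 CHO cells stably expressing human HTR2A were plated for 18 h at 37 C, then loaded with calcium dye for 1 h. Compounds were preincubated 5 min at room temperature before DOI (4 nM solution) was added. Kinetic fluorescence was read for 3 min.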

[13] = biological target: 5-hydroxytryptamine receptor 2A (Homo sapiens) (UniProt P28223); test: 5-hydroxytryptamine receptor 2A (HTR2A) small molecule agonists, cell-based qHTS assay (AID 1963587); further: nearly all actives have a fitted effect of over 30% in size
In short: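 HTR2A-CHO cells, plated 18 h at 37 C/5% CO2, dye-loaded 1 h at 37 C; compounds in DMSO added by pin tool (agonist mode). Intracellular calcium flux read as kinetic fluorescence on FDSS over 2 min at 1 s intervals.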

[14] = biological target: Muscarinic acetylcholine receptor M1 (Homo sapiens) (UniProt P11229); test: Cholinergic receptor muscarinic 1 (CHRM1) small molecule antagonists, cell-based qHTS assay (AID 1963588); further: nearly all actives have a fitted effect of over 40% in size; further: potency means the concentration at half of the fitted maximal effect
In short: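 Compounds were tested at 15 concentrations in three independent runs. Dye-loaded CHRM1-CHO cells were exposed 5 min at room temperature before stimulation by acetylcholine added at 50nM. Intracellular calcium was read kinetically on FDSS for 3 min.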

[15] = biological target: Muscarinic acetylcholine receptor M1 (Homo sapiens) (UniProt P11229); test: Cholinergic receptor muscarinic 1 (CHRM1) small molecule agonists, cell-based qHTS assay (AID 1963589); further: nearly all actives have a fitted effect of over 35% in size
In short: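 Agonist-mode calcium-flux screen: compounds at 15 concentrations, three independent runs, were pin-transferred onto dye-loaded human CHRM1-CHO cells. Fluorescence was then recorded kinetically every second over minutes.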

[16] = cAMP Responsive Elements (CRE) small molecule agonists, cell-based qHTS assay (AID 1963590)
In short: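 Agonist mode: compound added to CRE-bla HEK 293T cells (2,000/well, 18 h after plating) for 3 h at 37 C/5% CO2. Reporter activity detected via FRET beta-lactamase substrate, 2 h room-temperature loading.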

[17] = cAMP Responsive Elements (CRE) small molecule antagonists, cell-based qHTS assay (AID 1963591; active means well fitted inhibition curve with a large enough effect in the signal ratio in the repeat runs, not every such curve was filed as active; the % refers to the signal ratio)
In short: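 Antagonist mode: compounds are added alongside the adenylyl cyclase activator NKH477 (0.25 uM final) to CRE-bla HEK293T cells for 3 h. LiveBLAzer FRET substrate, 2 h at room temperature, reports bla expression.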

[18] = biological target: Beta-2 adrenergic receptor (Homo sapiens) (UniProt P07550); test: Adrenergic beta2 receptor (ADRB2) small molecule antagonists, cell-based qHTS assay (AID 1963592); further: series mostly up to about 92 µM; nearly all actives have a fitted effect of over 50% in size
In short: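 Assay format: CHO-ADRB2 cells, 18-20hr seeding at 37C/5% CO2, then compound plus 1nM isoproterenol agonist mix for 0.5hr RT. Homogeneous time-resolved fluorescence cAMP detection after 1hr, expressed as 665/615 nm ratio.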

[19] = biological target: Beta-2 adrenergic receptor (Homo sapiens) (UniProt P07550); test: Adrenergic beta2 receptor (ADRB2) small molecule agonists, cell-based qHTS assay (AID 1963593);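 further: CHO cells stably overexpressing human ADRB2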
In short: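 CHO cells stably over-expressing ADRB2 were plated overnight at 37C, then dosed with compounds plus a stimulation mix containing 100uM IBMX and 25uM Ro-20-1724 for 0.5hr at room temperature. cAMP was measured by HTRF competition, 1hr.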

[20] = biological target: D(2) dopamine receptor (Homo sapiens) (UniProt P14416); test: Dopamine D2 receptor (DRD2) small molecule agonists, cell-based qHTS assay (AID 1963594); further: nearly all actives have a fitted effect of over 35% in size
In short: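 HEK293 cells stably expressing DRD2 were cultured 24 h at 37 C, then given Ro20-1724 (0.1 mM final) and compounds for 10 min at room temperature. NKH477 (200nM) was then added for 30 min. cAMP was read by HTRF.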

Chain of 5-hydroxytryptamine receptor 2A (Homo sapiens) (P28223 whole entry, looked up): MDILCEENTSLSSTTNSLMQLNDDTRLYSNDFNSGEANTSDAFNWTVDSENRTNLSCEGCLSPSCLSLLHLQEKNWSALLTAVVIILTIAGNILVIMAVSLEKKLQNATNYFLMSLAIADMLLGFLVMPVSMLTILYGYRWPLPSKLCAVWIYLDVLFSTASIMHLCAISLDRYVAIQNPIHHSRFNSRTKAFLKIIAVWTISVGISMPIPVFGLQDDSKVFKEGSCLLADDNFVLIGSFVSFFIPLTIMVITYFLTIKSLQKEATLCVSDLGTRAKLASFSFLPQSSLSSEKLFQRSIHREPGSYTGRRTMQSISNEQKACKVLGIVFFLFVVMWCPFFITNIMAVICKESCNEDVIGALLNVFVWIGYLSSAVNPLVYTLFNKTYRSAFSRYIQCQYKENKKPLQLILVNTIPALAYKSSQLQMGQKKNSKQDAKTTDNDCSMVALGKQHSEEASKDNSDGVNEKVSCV
Chain of Gonadotropin-releasing hormone receptor (Homo sapiens) (P30968 whole entry, looked up): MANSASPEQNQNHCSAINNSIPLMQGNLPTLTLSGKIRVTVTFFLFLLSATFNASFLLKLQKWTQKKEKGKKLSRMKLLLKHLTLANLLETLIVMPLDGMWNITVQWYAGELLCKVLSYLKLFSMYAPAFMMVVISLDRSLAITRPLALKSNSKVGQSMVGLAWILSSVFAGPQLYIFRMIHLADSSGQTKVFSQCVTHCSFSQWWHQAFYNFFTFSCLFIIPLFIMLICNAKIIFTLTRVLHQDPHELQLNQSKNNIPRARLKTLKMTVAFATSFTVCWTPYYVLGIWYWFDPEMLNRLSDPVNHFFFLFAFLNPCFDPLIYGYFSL
Chain of D(2) dopamine receptor (Homo sapiens) (P14416 whole entry, looked up): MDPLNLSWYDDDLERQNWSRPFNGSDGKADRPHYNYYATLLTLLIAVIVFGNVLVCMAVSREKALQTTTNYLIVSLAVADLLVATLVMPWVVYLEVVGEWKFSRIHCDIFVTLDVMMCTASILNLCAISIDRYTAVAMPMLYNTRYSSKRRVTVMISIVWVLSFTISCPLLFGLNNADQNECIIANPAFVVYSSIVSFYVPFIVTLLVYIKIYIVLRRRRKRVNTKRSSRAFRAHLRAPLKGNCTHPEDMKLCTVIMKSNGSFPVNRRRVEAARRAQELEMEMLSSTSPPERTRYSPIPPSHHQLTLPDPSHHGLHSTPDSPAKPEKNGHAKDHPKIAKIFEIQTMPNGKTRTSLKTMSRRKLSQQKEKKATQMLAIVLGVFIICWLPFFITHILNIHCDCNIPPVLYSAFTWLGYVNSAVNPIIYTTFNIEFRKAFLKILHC
Chain of Beta-2 adrenergic receptor (Homo sapiens) (P07550 whole entry, looked up): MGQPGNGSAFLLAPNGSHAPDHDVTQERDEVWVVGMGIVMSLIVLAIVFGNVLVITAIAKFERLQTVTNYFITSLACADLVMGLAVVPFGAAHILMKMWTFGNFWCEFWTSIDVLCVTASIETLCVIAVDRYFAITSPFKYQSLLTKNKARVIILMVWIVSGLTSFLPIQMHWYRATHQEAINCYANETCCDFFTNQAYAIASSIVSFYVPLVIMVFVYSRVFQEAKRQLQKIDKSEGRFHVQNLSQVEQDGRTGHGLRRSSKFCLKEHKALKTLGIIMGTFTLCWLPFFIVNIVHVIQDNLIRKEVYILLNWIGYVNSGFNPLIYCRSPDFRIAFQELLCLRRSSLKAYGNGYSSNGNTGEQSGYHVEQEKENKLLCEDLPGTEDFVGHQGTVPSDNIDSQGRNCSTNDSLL
Chain of Muscarinic acetylcholine receptor M1 (Homo sapiens) (P11229 whole entry, looked up): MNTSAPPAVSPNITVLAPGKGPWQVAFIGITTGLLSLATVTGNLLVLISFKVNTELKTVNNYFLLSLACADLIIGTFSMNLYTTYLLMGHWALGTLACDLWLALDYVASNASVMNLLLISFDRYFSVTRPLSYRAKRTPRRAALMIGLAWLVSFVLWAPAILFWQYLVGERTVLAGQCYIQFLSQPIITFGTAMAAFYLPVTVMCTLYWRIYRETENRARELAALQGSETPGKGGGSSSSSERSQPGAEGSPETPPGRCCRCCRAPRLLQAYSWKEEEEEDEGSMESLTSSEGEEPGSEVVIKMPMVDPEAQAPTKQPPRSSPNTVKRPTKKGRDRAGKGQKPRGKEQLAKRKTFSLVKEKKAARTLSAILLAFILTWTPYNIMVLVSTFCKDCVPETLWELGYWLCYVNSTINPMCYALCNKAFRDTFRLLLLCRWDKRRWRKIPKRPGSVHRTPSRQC
Chain of KiSS-1 receptor (Homo sapiens) (Q969F8 whole entry, looked up): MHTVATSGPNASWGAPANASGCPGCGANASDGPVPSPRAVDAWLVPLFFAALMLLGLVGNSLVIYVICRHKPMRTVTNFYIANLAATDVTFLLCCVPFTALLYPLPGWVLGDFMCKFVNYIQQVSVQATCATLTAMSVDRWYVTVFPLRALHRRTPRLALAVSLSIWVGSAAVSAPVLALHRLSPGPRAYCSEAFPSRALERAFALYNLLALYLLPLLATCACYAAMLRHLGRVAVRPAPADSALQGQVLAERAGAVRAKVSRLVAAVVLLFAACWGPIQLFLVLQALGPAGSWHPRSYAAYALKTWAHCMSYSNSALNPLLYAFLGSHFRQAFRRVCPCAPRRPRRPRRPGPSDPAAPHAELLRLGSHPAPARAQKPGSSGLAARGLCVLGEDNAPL

| SMILES | Potency [1] | Potency [2] | Potency [3] | Potency [4] | Potency [5] | Potency [6] | Potency [7] | Potency [8] | Potency [9] | Potency [10] | Potency [11] | Potency [12] | Potency [13] | Potency [14] | Potency [15] | Potency [16] | Potency [17] | Potency [18] | Potency [19] | Potency [20] |
| --- | --- | --- | --- | --- | --- | --- | --- | --- | --- | --- | --- | --- | --- | --- | --- | --- | --- | --- | --- | --- |
| Cc1ccccc1S(=O)(=O)O | inactive | inactive | inactive | inactive | inactive | inactive | inactive | inactive | inactive | inactive | inactive | inactive | inactive | inactive | inactive | inactive | inactive | inactive | inactive | inactive |
| CCCCOC(=O)CCS | inactive | inactive | inactive | inactive | inactive | inactive | inactive | inactive | inactive | inactive | inactive | inactive | inactive | inactive | inactive | inactive | inactive | inactive | inactive | inactive |
| CCOC(=O)OC(=O)OCC | inactive | inactive | inactive | inactive | inactive | inactive | inactive | inactive | inactive | inactive | inactive | inactive | inactive | inactive | inactive | inactive | inactive | inactive | inactive | inactive |
| CC(C)C(=O)Nc1cccc(C2CN3CCSC3=N2)c1 (stereo not given) | inactive | inactive | inactive | inactive | inactive | inactive | inactive | inactive | inactive | inactive | inactive | inactive | inactive | inactive | inactive | inactive | inactive | inactive | inactive | inactive |
| O=C1OC(=O)c2ccc3c4c(ccc1c24)C(=O)OC3=O | inactive | inactive | inactive | inactive | inactive | inactive | inactive | inactive | inactive | inactive | inactive | inactive | inactive | inactive | inactive | inactive | inactive | inactive | inactive | inactive |
| CCN1C(=O)c2ccccc2C1Nc1ccc(OCCN2CCCCC2)cc1 (stereo not given) | inactive | inactive | inactive | inactive | inactive | inactive | inactive | inactive | inactive | inactive | inactive | inactive | inactive | 3.65 µM (active) | inactive | inactive | inactive | inactive | inactive | inactive |
| CCOC(=O)CN1CCCC1=O | inactive | inactive | inactive | inactive | inactive | inactive | inactive | inactive | inactive | inactive | inactive | inactive | inactive | inactive | inactive | inactive | inactive | inactive | inactive | inactive |
